In all, about 320,000 compounds went through this assay and about 1,300 (0.41%) were called active. About 3% were inconclusive and are not listed. How the calls were made is not given here. Not all results are given here. Potency and affinity values are given separately.
Assay: growth inhibition of non-replicating M. tuberculosis (AID 488890);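 further: plate controls were DMSO cells for no effect and high antibiotic wells for full effect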
Conditions: Mycobacterium tuberculosis non-replicating, at 25 µM, stronger effect = higher value

Row | Structure (SMILES) | inhibition [%]
1 | COc1ccc(NC(=O)CSc2ccc3nnc(-c4ccccn4)n3n2)cc1OC | -12
2 | Cc1nn(C)cc1CN1CCC(CO)(CCOc2ccccc2)CC1 | -0.6
3 | COc1ccc2[nH]c(CN3CCC(CO)(CCOc4ccccc4)CC3)c(C)c2c1 | 48.7
4 | COc1ccc(OC)c(C(=O)NC2CCSc3ccccc32)c1 (configuration not stated) | 3.7
5 | O=C(Nc1cccc(NC(=O)C2CC3CCCC(C2)C3=O)n1)C1CC2CCCC(C1)C2=O (configuration not stated) | 28.2
6 | Cc1cc(Cl)ccc1N=c1ssnc1Cl | 19.9
7 | Cc1ccc(N=c2ssnc2Cl)cc1 | 77.3
8 | Cn1nc(C(=O)NCc2cccs2)c2ccccc2c1=O | 40.9
9 | COC(=O)c1sc2ncn(-n3c(C)ccc3C)c(=O)c2c1C | 5.25
10 | Cc1c(C(=O)O)sc2ncn(C)c(=O)c12 | -3.22
11 | COc1cccc(NS(=O)(=O)c2nc3nc(C)cc(C)n3n2)c1 | -24.1
12 | Cc1cc(C)n2nc(S(=O)(=O)NC(C)(C)C)nc2n1 | -0.21
13 | COc1ccc(OCC(=O)N(C)CC2COc3ccccc3O2)cc1 (configuration not stated) | 27.1
14 | COCc1nnc(NC(=O)c2cccc(NC(=O)C(C)C)c2)s1 | -15.2
15 | Cc1ccc(C(=O)N/C(=C\c2cccc([N+](=O)[O-])c2)C(=O)NC(Cc2ccccc2)C(=O)O)cc1 (configuration not stated) | 4.43
16 | CC(=O)Nc1ccc(N/C(N)=N/c2nc(C)cc(C)n2)cc1 | -1.18
17 | Cc1ccc(N/C(N)=N/c2nc(C)cc(C)n2)cc1 | 7.73
18 | CC(C)(C)c1ccc(C(=O)NNC(=O)c2ccc(Cl)cc2)cc1 | -14.5
19 | CC(C)(C)NC(=O)C(=O)NNC(=O)c1ccccc1 | 10.8
20 | O=C(CCC(=O)c1ccc(Br)cc1)Nc1cccnc1 | 40.4
21 | CCN(CC(=O)NC(C)C)C(=O)[C@@H](NC(=O)c1ccco1)C(C)C | -7.65
22 | CCCCC(O)(CCCC)C(=O)NNc1ccccc1 | 36.2
23 | CCCC(O)(CCC)C(=O)NNc1ccccc1 | 23.3
24 | Cc1ccc(-c2nnc(SCC(=O)NCC3CCCO3)n2C)cc1 (configuration not stated) | -16.4

Row | Structure (SMILES) | inhibition [%]
25 | NC(=O)c1oc2ccccc2c1NC(=O)c1nc2ccccc2s1 | 5.47
26 | CC(C)(C)C(=O)Nc1nnc(-c2ccncc2)o1 | 1.94
27 | O=C(Nc1nnc(-c2ccc(Cl)cc2)o1)c1ccc(N2C(=O)CCC2=O)cc1 | -7.34
28 | Cc1ccccc1C(=O)Nc1nnc(-c2ccncc2)o1 | 30.5
29 | O=C(Nc1nnc(-c2ccc(Cl)cc2)o1)Nc1ccccc1F | 11.3
30 | O=C(Nc1nnc(-c2ccc(Cl)cc2)o1)Nc1ccccc1Cl | -7.45
31 | Cc1ccnc2nc(C(=O)Nc3nnc(-c4ccc(Cl)cc4)o3)nn12 | 2.05
32 | O=C(Nc1nnc(-c2ccc(Cl)cc2)o1)NC1CCCCC1 | -11.6
33 | COCCN(C(=O)CSc1nc2ccccc2o1)c1c(N)n(Cc2ccccc2)c(=O)[nH]c1=O | 10.9
34 | Cc1ccc(NC(=O)CCCCCCCCCCC2COCCO2)c(C)c1 (configuration not stated) | -9.85
35 | CN(C(=O)COC(=O)c1ccc(Br)c(S(=O)(=O)N2CCOCC2)c1)C1CCCCC1 | 11.1
36 | Cc1cc(-c2nnco2)c(C)n1-c1ccccc1 | 11.1
37 | O=C1NC2(CCCCCC2)C(=O)N1Cc1ccc([N+](=O)[O-])cc1 | -2
38 | O=C1C(=O)N(CCN2CCOCC2)C(c2ccccc2F)/C1=C(\O)c1ccc(S(=O)(=O)N2CCOCC2)cc1 (configuration not stated) | 2.92
39 | O=C(COc1ccccc1)N/N=C/c1sc(=O)n(Cc2cccc(C(=O)O)c2)c1Cl | -0.36
40 | CC[C@H](C)C(C(=O)N1CCN(C(=O)OC(C)(C)C)CC1)n1cc(C(CC(C)C)NC(=O)OC(C)(C)C)nn1 (some centres not stated) | 10.5
41 | CCOC(=O)c1ccc(CNC(=O)Cn2nnc(-c3cccc(C)c3)n2)o1 | 4.91
42 | Cc1ccccc1NC(=O)COC(=O)CCSc1ccccc1 | 61.5
43 | CCOc1ccc(C(=O)n2cc(C(=O)OC)c3ccccc32)cc1 | 24.8
44 | O=C1CCc2cc(S(=O)(=O)NCc3ccc(F)cc3)cc3c2N1CCC3 | 22.8
45 | COc1ccc(CNC(=O)CSc2ncn[nH]2)cc1OC | -3.59
46 | COC(=O)c1ccc(NC(=O)CN2CCN(S(=O)(=O)c3cc(Cl)ccc3OC)CC2)cc1 | 54.1
47 | CN1CCc2c(sc(NC(=O)c3ccco3)c2C(N)=O)C1 | 0.26
48 | COC(=O)c1sc(NC(=O)c2ccco2)c(C#N)c1C | 16.9

Row | Structure (SMILES) | inhibition [%]
49 | CN1CCc2c(sc(NC(=O)c3ccc(C(=O)c4ccccc4)cc3)c2C(N)=O)C1 | -13.4
50 | COC(=O)c1c(NC(=O)Cc2ccccc2)sc2c1CCN(C(C)C)C2 | -13.3
51 | COC(=O)c1c(NC(=O)c2ccco2)sc2c1CCN(C(C)C)C2 | 2.92
52 | COC(=O)c1sc(NC(=O)c2c(OC)cccc2OC)c(C#N)c1C | -6.6
53 | COc1ccc(/C(C)=N/OCC(=O)N=Nc2c(O)[nH]c3ccccc23)cc1 | -24.1
54 | CCC(C)NC(=O)/C=C/c1cccs1 (configuration not stated) | 59.1
55 | COc1ccc(CNC(=O)N2CCN(c3ccccc3OC)CC2)cc1 | 1.13
56 | O=C(CCc1nc2ccccc2c(=O)[nH]1)Nc1nnc(SCc2ccc(F)cc2)s1 | -4.81
57 | O=C(Cc1ccccc1)c1ccccc1C(=O)N1CCCCC1 | 9.16
58 | O=C(Nc1ccc(Cl)c(Cl)c1)Nc1nnc(-c2ccncc2)s1 | 68.9
59 | O=C(Nc1ccc(Cl)cc1)Nc1nnc(-c2ccncc2)s1 | 16.2
60 | CC1CCCC(NC(=O)COC(=O)c2ccc(Cl)nc2)C1C (configuration not stated) | -6.83
61 | C=CCn1c(C)csc1=Nc1ccccc1C | 10.7
62 | Cc1nn(Cc2ccccc2Cl)c(C)c1NC(=O)c1noc(C(C)C)c1[N+](=O)[O-] | -8.32
63 | CCc1ccccc1NC(=O)c1noc(C(C)C)c1[N+](=O)[O-] | -10.1
64 | O=C1CN(S(=O)(=O)c2ccccc2)CCN1 | 3.07
65 | O=C(CC(c1ccccc1)c1ccccc1O)NCc1ccccc1Cl (configuration not stated) | 23.8
66 | O=C1CSC(=S)N1c1cccnc1 | 11.9
67 | O=C(O)c1ccc(N2C(=O)CSC2=S)cc1 | 74.2
68 | O=C1CSC(=Nc2ccc(Cl)cc2)N1Cc1cccnc1 | 1.07
69 | O=C(O)c1ccc(N=C2SCC(=O)N2Cc2ccccc2)cc1 | 7
70 | N#Cc1ccc(OCC(O)CN2CCN(CC(O)COc3ccc(C#N)cc3)CC2)cc1 (configuration not stated) | -21.4
71 | Cc1ccc(-c2nnc(-c3cccnc3)o2)cc1 | 37.8
72 | Brc1ccc(-c2nnc(-c3cccnc3)o2)cc1 | 68.4

Row | Structure (SMILES) | inhibition [%]
73 | CN(C)S(=O)(=O)c1cccc(-c2nnc(SCc3cc(Cl)cc4c3OCOC4)n2N)c1 | 23.1
74 | Cc1onc(-c2ccccc2Cl)c1C(=O)Nc1ccccc1O | 8.07
75 | CN1CC(=O)N/C1=N\C(=O)Nc1ccc(O)cc1 | -12.3
76 | CN1CC(=O)NC1=NC(=O)c1cc(F)c(F)cc1Cl | -0.31
77 | COc1ccc(C2NC(=S)NC(C)=C2C(=O)Nc2ccccn2)cc1OC (configuration not stated) | -7.65
78 | Cc1ccc(COC(=O)c2cc(S(=O)(=O)N3CCOCC3)ccc2C)cc1 | 40.1
79 | C/C(=N/NC(=O)c1ccncc1)c1cc2ccc(O)cc2oc1=O | 78.4
80 | COc1ccc(/C(C)=N/NC(=O)c2ccncc2)cc1 | 67.2
81 | COc1ccc2oc(=O)c(/C(N)=N/NC(=O)c3ccncc3)cc2c1 | 61.4
82 | C/C(=N\NC(=O)c1ccncc1)c1cc2ccccc2o1 | 69.3
83 | O=C(CCC(=O)N1CCOCC1)NCCc1ccc(F)cc1 | 5.21
84 | CC(C)C(NCC(=O)Nc1ccccc1C(=O)NC1CC1)c1ccccc1 (configuration not stated) | 19.6
85 | CCC(C)(C)NS(=O)(=O)c1cc(CN2C(=O)c3cccnc3C2=O)ccc1OC | 17.1
86 | O=C1CC2(CCCCC2)Oc2ccc(OCC(=O)N3CCOCC3)cc21 | 43.3
87 | CCOC(=O)N1CCN(C(=O)COc2ccc3c(c2)C(=O)CC2(CCN(C(C)=O)CC2)O3)CC1 | -4.94
88 | O=C(CCNc1cc(Cl)cc(Cl)c1)c1ccco1 | -7.67
89 | O=C(CNC(=O)c1ccco1)Nc1ccc(F)cc1 | -22.8
90 | O=C(CNC(=O)c1ccco1)Nc1cccc(Cl)c1 | -9.33
91 | COc1ccc(C(=O)CCNc2cccc(Cl)c2)cc1 | 73.7
92 | COc1ccc(C(=O)CC(=O)c2ccc(OC)cc2)cc1 | 19.6
93 | O=C(Nc1ccc(Cl)c(C(F)(F)F)c1)c1ccco1 | 71.2
94 | O=C(/C=C/Nc1ccc(F)cc1)c1ccco1 | -1.7
95 | O=C(CCNC(=O)c1ccco1)Nc1ccc(Cl)c(C(F)(F)F)c1 | 4.07
96 | O=C(CN1C(=O)NC2(CCCCC2)C1=O)N1CCN(c2ncccn2)CC1 | 3.11

Row | Structure (SMILES) | inhibition [%]
97 | CC(C)(SC(=S)N1CCCCCC1)C(=O)O | 13.4
98 | CC1=C(C(=O)NCc2ccc3c(c2)OCO3)C2(CCC(C)CC2)OC1=O (configuration not stated) | 1.75
99 | COc1ccccc1-n1cnnc1SC(C)C(=O)Nc1ccc(NC(C)=O)cc1 (configuration not stated) | -12.2
100 | Oc1c(C(c2ccc(F)cc2)N2CCc3ccccc3C2)sc2ncnn12 (configuration not stated) | 13.3
101 | Cc1cc(C)cc(OCc2nnc(SCC(=O)c3ccccc3)o2)c1 | -6.78
102 | C/C(N)=C(/C#N)C(=O)CSc1nnc(C)n1-c1ccccc1 | -16.6
103 | O=C(O)C(F)(F)S(=O)(=O)O | -5.17
104 | Cc1cccc(NC2=NC3(CCCCC3)N=C(N)N2)c1 | 22.2
105 | Cc1ccc(C)c(NC(=S)NCc2ccc3c(c2)OCO3)c1 | 79.5
106 | CC(=O)Nc1ccc(Nc2ccc3nonc3c2[N+](=O)[O-])cc1 | 1.34
107 | COc1cccc(CNC(=O)CCNS(=O)(=O)c2ccc3[nH]c(=O)oc3c2)c1 | -5.61
108 | Cc1ccc(C(=O)NCC(=O)Nc2ccc(F)c(F)c2F)cc1 | -13.1
109 | O=C(Cn1nnc(-c2ccccc2)n1)NNC(=O)c1ccco1 | 67.8
110 | O=C(N/N=C\c1ccc(OC(=O)c2cccs2)cc1)c1ccc(Cl)cc1 | 52.2
111 | O=C(N/N=C/c1ccc(OC(=O)c2ccco2)cc1)c1ccncc1 | 69
112 | COc1cc(/C=N/NC(N)=O)ccc1OC(=O)c1cccs1 | 2.79
113 | Cc1ccc(C(=O)N/N=C\c2ccc(OC(=O)c3cccs3)cc2)cn1 | -8.9
114 | O=C(N/N=C\c1ccc(OC(=O)c2ccco2)cc1)c1ccc(Cl)cc1 | 78.6
115 | COc1ccc(C(=O)Oc2ccc(/C=N/Nc3ccc(Cl)c(C(=O)O)c3)cc2OC)cc1 | 12.6
116 | COc1cc(/C=N/Nc2ccc(Cl)c(C(=O)O)c2)ccc1OC(=O)c1ccccc1F | 39
117 | COc1cc(/C=N/NC(=O)C(N)=O)ccc1OC(=O)c1cccs1 | -4.85

— PubChem BioAssay AID488890 (Southern Research Specialized Biocontainment Screening …, 2010)
